Screening data from PubChem BioAssay.
NR0B1 inh = NR0B1 (DAX1) inhibition; P51843; HEK293 Gal4-DAX1 luciferase reporter, luminescence; AID 504766; actives 0.99% (n = 340,000); inhibition, % at 6.75 µM;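 active = inhibition above the mean over all tested compounds plus 3 SD, cut at about 4.2% in these data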;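 note: inhibition shows as a rise in luminescence from relieved DAX1 repression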
FXN GAA850 act = frataxin GAA850 promoter activation | HEK293 lucGAA850 FXN promoter luciferase reporter, 24 h; percent of 10 µM SAHA response | activation, % at 6 µM | actives 0.56% (n = 360,000);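 active = activation above the average of all compounds screened plus 3 SD, cutoff fixed separately per campaign, cut at about 7.5% in these data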
HSF1 inhib = HSF1 inhibition | NIH3T3-HGL HSE-luciferase, MG132-induced, luminescence 8 h; stronger effect = lower value | activity change, negative = inhibition, % at 7.5 µM (by protocol) | actives 0.77% (n = 300,000);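 active = more than half of replicate wells show activity change below -50%, luminescence cut by over half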;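 note: luciferase reports HSF-1 transcriptional activity via heat shock element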
HSP90 refold inh = blocks HSP90-mediated luciferase refolding in reticulocyte lysate. inhibition, % at 5.6 µM. Rabbit reticulocyte lysate, luciferase refolding luminescence, 3 h. actives 0.91% (n = 290,000);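 active = inhibition above the screen-wide mean plus 3 SD, computed separately per campaign, cut at about 16% in these data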;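 note: inhibitors lower the luminescence because luciferase stays unfolded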
AHR activator = activators of human aryl hydrocarbon receptor. P35869. AHR-responsive luciferase reporter cells, luminescence. activation, % at 5 µM. actives 2.5% (n = 320,000). AID 2796; in the data active = activation above about 47%
HSF-1 act = increases HSF-1 driven luciferase reporter signal; activation, % at 9 µM; AID 504408; NIH3T3-HGL HSF-1 luciferase reporter, MG132, 8 h; 100% = twice DMSO control signal; actives 1.7% (n = 300,000);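 active = mean replicate activation of at least 50% with a set share of replicates each reaching 50%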
HSP90 confirm = confirmation of HSP90 inhibitors; shares compounds with HSP90 refold inh; rabbit reticulocyte lysate, luciferase refolding luminescence, 3 h; inhibition, % at 5.9 µM; actives 64% (n = 2,300); AID 1846; in the data active = inhibition above about 18%
luciferase ctr = firefly luciferase inhibition, HSP90 counter-screen. shares compounds with HSP90 refold inh. purified native firefly luciferase, luminescence. inhibition, % at 5.9 µM. actives 48% (n = 2,300);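 active = inhibition above the mean inhibition of all tested sample wells plus 3 SD, cut at about 10% in these data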
Target sequence (P08659 whole entry, looked up): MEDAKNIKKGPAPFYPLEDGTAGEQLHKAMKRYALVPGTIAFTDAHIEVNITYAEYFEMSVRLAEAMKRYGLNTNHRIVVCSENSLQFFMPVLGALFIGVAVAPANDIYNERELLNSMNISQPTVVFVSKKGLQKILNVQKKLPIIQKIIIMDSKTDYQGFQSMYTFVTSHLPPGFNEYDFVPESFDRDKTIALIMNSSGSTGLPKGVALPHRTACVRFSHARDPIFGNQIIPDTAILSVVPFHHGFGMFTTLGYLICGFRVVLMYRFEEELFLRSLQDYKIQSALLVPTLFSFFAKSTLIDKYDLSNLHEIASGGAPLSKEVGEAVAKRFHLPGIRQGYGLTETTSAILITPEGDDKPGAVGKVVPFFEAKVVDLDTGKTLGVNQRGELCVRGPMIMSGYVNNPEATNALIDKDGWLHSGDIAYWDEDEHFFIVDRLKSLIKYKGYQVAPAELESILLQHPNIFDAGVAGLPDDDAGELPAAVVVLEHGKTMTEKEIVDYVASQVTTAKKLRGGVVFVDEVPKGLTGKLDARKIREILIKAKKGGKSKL
Hits are given with their value; 0 = inactive; - = not tested or not shown. Shown are actives, neighbours in structure and some others; about 5.9% of the full set was active somewhere.

SMILES	NR0B1 inh	FXN GAA850 act	HSF1 inhib	HSP90 refold inh	AHR activator	HSF-1 act	HSP90 confirm	luciferase ctr
Cc1c(NC(=O)c2ccc(NC(=O)C3CC3)cc2)cccc1C(=O)O	0	0	0	24	0	0	20	0
CCOc1ccc(OCc2ccc(C(=O)N3CCCC3)o2)cc1	0	0	0	30.4	0	0	19.3	0
COc1ccccc1-n1c(-c2ccccc2)c[nH]c1=S	0	0	0	0	-	0	-	-
CC(C)(C)c1ccc(O)c(/C=N\O)c1	0	0	0	0	0	0	-	-
Cc1ccc2nc(-c3cccc(N)c3)oc2c1	0	0	0	23.4	0	0	66.6	63.9
O=C(Nc1cccc(-c2cn3cccnc3n2)c1)c1ccco1	0	0	0	0	0	0	-	-
Cc1nc(NC(=O)c2ccccc2)sc1-c1csc(Nc2ccc(Cl)cc2)n1	-	-	0	37	59	0	26	0
Cc1ccc(NCc2nc3ccccc3n2C)c(C)c1	0	0	0	28	76	64	45	39
COC(=O)C1CN(C(=O)C(C)Oc2cccc(C)c2C)c2ccccc2O1 (stereo not given)	0	0	0	0	0	0	-	-
Cc1cnc(NC(=O)COc2ccccc2Cl)s1	0	0	0	58	0	0	79	78
CCCc1ccc(-c2cc(C(=O)N3CCN(c4ccccn4)CC3)c3ccccc3n2)cc1	0	0	0	38	0	0	43	12
CN(C)S(=O)(=O)c1ccc(NC(=O)c2ccncc2)cc1	0	0	0	42.2	0	0	0	0
CCN1CCN(/C=N/c2nc3c(s2)CCCC3)CC1	0	0	-55	65	0	0	72	42
CC(=O)c1cccc(NC(=O)C(C)OC(=O)C2CCC2)c1 (stereo not given)	0	0	0	0	0	0	-	-
N#Cc1ccc(C(=O)OCCCc2cc3ccccc3c(=O)o2)cc1	0	0	-	-	0	-	-	-
O=C(CSc1nc2ccccc2c(=O)n1NC(=O)c1ccccc1)c1ccc(Cl)cc1	0	0	0	24.4	0	0	0	0
Cc1cccc(NC(=O)COC(=O)c2cccc3c2C(=O)c2ccccc2C3=O)c1C	0	0	0	0	0	0	-	-
Cc1cc(C(=O)NC(C)C2CC2)c(Cl)cc1Cl (stereo not given)	0	0	0	0	0	0	-	-
COc1ccc(/C=N/Nc2nc3ccccc3s2)cc1O	0	0	0	22	-	0	55	49
Cc1cc2oc(=O)cc(CN3CCOCC3)c2c(C)c1Cl	0	0	0	0	-	0	-	-
O=C(c1cccc([N+](=O)[O-])c1)c1ccc2c(c1)OCCOCCOCCOCCO2	-	0	0	0	0	0	-	-
CCOc1ccc(OCc2cccc(C(=O)N3CCCC3)c2)cc1	0	0	-50.9	21.5	0	0	30.3	25.7
O=C(NNC(=S)NCc1ccco1)c1ccccc1Br	0	0	0	0	0	0	-	-
O=C(N=Nc1c(O)[nH]c2ccccc12)c1cccc(S(=O)(=O)N2CCCCC2)c1	0	0	0	0	0	0	-	-
CC(=O)CSc1ccc(-c2nc3ccccc3[nH]2)cn1	0	0	0	24.3	0	0	46.4	0
SMILES	NR0B1 inh	FXN GAA850 act	HSF1 inhib	HSP90 refold inh	AHR activator	HSF-1 act	HSP90 confirm	luciferase ctr
Cc1c(C(=O)Nc2nc3ccccc3[nH]2)oc2ccc(Br)cc12	0	0	0	0	0	0	-	-
COc1ccccc1C1CCN(Cc2ccc(Cl)cc2Cl)CC1	0	0	0	17.2	0	0	0	0
c1cc(-c2n[nH]c(-c3ccncc3)n2)ccn1	0	0	0	0	0	0	-	-
COc1ccc(-c2cc3nc(C)cc(N)n3n2)cc1	0	0	0	42.0	0	0	61.1	41.1
Cc1cc(C)nc(SCC(=O)NNC(=O)c2cccs2)n1	0	0	0	0	0	0	-	-
O=C(Nc1cccc(Cl)c1)c1ccc2ncsc2c1	0	0	0	0	0	0	-	-
O=c1cc(/C=C/c2cccs2)[nH]c2ccccc12	0	0	0	0	0	0	-	-
O=C(N=Nc1c(O)n(C2OC(=O)c3ccccc32)c2ccccc12)c1ccco1 (stereo not given)	-	-	0	0	0	0	-	-
COc1ccc(/C=N/n2c(-c3ccco3)nc3ccccc3c2=O)cc1	0	0	0	19	0	0	0	0
Cc1ccc2oc(=O)c3cc(C(=O)NCCN4CCc5ccccc5C4)sc3c2c1	0	0	0	0	0	0	-	-
CCC(=O)c1ccc(OCc2ccc(C(=O)OC)cc2)cc1	0	0	0	30.1	0	0	61.5	0
CC(=O)c1ccc(NC(=O)Cn2cnc(S(=O)(=O)N3CCCC3)c2)cc1	0	0	0	26	0	0	0	0
COc1cc(C=O)ccc1OCCCOc1ccccc1C(=O)O	0	0	0	74	0	0	76	34
Nc1cc(=O)n(Cc2ccco2)c(=S)[nH]1	0	0	-	-	-	-	-	-
O=C(c1ccc2c(=O)n3c(nc2c1)CCCCC3)N1CCN(c2ccc([N+](=O)[O-])cc2)CC1	0	0	0	0	0	0	-	-
CC(C)C(=O)Nc1ccc(-c2nc3cccnc3o2)cc1	0	0	0	26	0	0	30	0
O=C(O)c1ccc(N/N=C/c2c[nH]c3ccccc23)cc1	0	0	-77.7	81.7	0	0	89.1	86.0
Cc1ccc(C(=O)Nc2nc3ccccc3[nH]2)cc1	0	0	0	86	0	0	89	85
Cc1ccc(OCc2ccc(C(=O)O)o2)cc1C	0	0	0	70.5	-	0	71.1	0
Fc1cccc(CSc2nnc3c(n2)[nH]c2ccccc23)c1	0	0	-	0	0	-	-	-
CCNC(=O)C1(C)CCN(C(=O)c2ccccc2OC(F)(F)F)C1 (stereo not given)	-	0	-	-	-	-	-	-
Cc1nc(SCC(=O)NCC2CCCO2)nc(C)c1C (stereo not given)	0	0	-	-	0	-	-	-
Nc1cc(C(=O)OCC(=O)Nc2ccc(N3CCOCC3)cc2)ccc1Cl	0	0	-	-	0	-	-	-
Cc1ccc(S(=O)(=O)/N=C2\C=C(NS(=O)(=O)c3ccccc3)C(=O)c3ccccc32)cc1	0	0	-	-	-	-	-	-
Cc1cc(COc2ccccc2)oc1C(=O)O	0	0	0	68.8	0	0	84.0	50.4
O=C(NCc1ccco1)c1ccccc1Br	0	0	0	18.6	0	0	0	0
Nc1nc2ccccc2n1C(=O)c1ccc(F)cc1	0	0	0	39.8	0	0	53.8	35.4
CC(C)[C@@H](C(=O)N[C@@H](CCc1ccc(O)cc1)C(=O)O)N(C)C(=O)[C@H](CO)NC(=O)[C@@H](O)[C@H](N)CCCCCCCCl	-	0	-	-	-	-	-	-
